# Source: the supplement of paper PMC7393113
# Several values for one entry are separate records, joined by “and”; a condition that tells them apart may be missing. Equal values may be shown once. Where a name gives a salt, the structure may show the parent alone. ± gives the standard deviation of the averaged measurements.
# Test system: iBMDM (immortalised mouse bone-marrow-derived macrophages), LPS-stimulated
# Assay: mitochondrial superoxide (MitoSOX fluorescence) fold increase over unstimulated control; higher = more LPS-induced mitochondrial ROS (less inhibition)
# Conditions: inhibitor concentration: 500 nM, LPS: 100 ng/ml
# Outline: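 Immortalised mouse bone-marrow-derived macrophages were seeded in triplicate in black 96-well plates and moved to phenol-red-free 1% FCS/DMEM for 20 h. They were pretreated 30 min with kinase inhibitors (500 nM), loaded with 1 μM MitoSox for 10 min, then given LPS (100 ng/ml). Fluorescence (excitation/emission 510/580 nm, ClarioStar plate reader) was read every 60 min for 4 h. Mitochondrial superoxide is fold induction over untreated control macrophages, averaged over three replicates.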
Structure (SMILES),mitochondrial superoxide (time after LPS: 1 h),mitochondrial superoxide (time after LPS: 2 h),mitochondrial superoxide (time after LPS: 4 h)
CCN1CCN(Cc2ccc(-c3cc4c(N[C@H](C)c5ccccc5)ncnc4[nH]3)cc2)CC1,1.08 ± 0.019,1.11 ± 0.04,1.25 ± 0.081
CCC[C@H](NC(=O)/C(C#N)=C/c1cccc(Br)n1)c1ccccc1 [Degrasyn (WP1130)],1.18 ± 0.047,1.34 ± 0.032,1.48 ± 0.038
Cc1ccc2nc(NCCN)c3ncc(C)n3c2c1,1.43 ± 0.036,1.48 ± 0.027,1.63 ± 0.047
Cc1ccc(-n2nc(C(C)(C)C)cc2NC(=O)Nc2ccc(OCCN3CCOCC3)c3ccccc23)cc1 [BIRB 796 (Doramapimod)],0.987 ± 0.051,1.11 ± 0.024,1.22 ± 0.032
CC(C)c1cnn2c(NCc3ccccc3)cc(NCCCCCCN)nc12,1.16 ± 0.054,1.25 ± 0.025,1.47 ± 0.059
Cc1ccc(F)c(NC(=O)Nc2ccc(-c3cccc4[nH]nc(N)c34)cc2)c1 [Linifanib (ABT-869)],1.66 ± 0.077,1.72 ± 0.074,1.83 ± 0.067
CNC(=O)c1ccc(C)c(-n2c(C)cc(OCc3ccc(F)cc3F)c(Br)c2=O)c1,1.33 ± 0.056,1.48 ± 0.059,1.6 ± 0.016
Cn1cnc2c(F)c(Nc3ccc(Br)cc3F)c(C(=O)NOCCO)cc21,1.13 ± 0.046,1.26 ± 0.038,1.29 ± 0.028
CC(C)(C)c1cc(NC(=O)Nc2ccc(-c3cn4c(n3)sc3cc(OCCN5CCOCC5)ccc34)cc2)no1 [Quizartinib (AC220)],1.15 ± 0.027,1.19 ± 0.047,1.31 ± 0.042
Cc1nc(Nc2ncc(C(=O)Nc3c(C)cccc3Cl)s2)cc(N2CCN(CCO)CC2)n1 [Dasatinib],1.51 ± 0.022,1.61 ± 0.069,1.85 ± 0.068
"Cc1cc(Nc2cc(N3CCN(C)CC3)nc(Sc3ccc(NC(=O)C4CC4)cc3)n2)n[nH]1 [VX-680 (Tozasertib, MK-0457)]",1.55 ± 0.069,1.64 ± 0.051,1.73 ± 0.033
CNCc1ccc(-c2cc(-c3nc(-c4ccc(S(=O)(=O)C(C)C)cc4)cnc3N)on2)cc1,1.12 ± 0.068,1.24 ± 0.057,1.26 ± 0.018
"CC[C@H](Nc1ncnc2[nH]cnc12)c1nc2cccc(F)c2c(=O)n1-c1ccccc1 [CAL-101 (Idelalisib, GS-1101)]",1.34 ± 0.019,1.4 ± 0.06,1.48 ± 0.11
Cn1cc(C2=C(c3cn(CCCSC(=N)N)c4ccccc34)C(=O)NC2=O)c2ccccc21 [Ro 31-8220 Mesylate],1.57 ± 0.051,1.6 ± 0.0078,1.79 ± 0.12
Cc1cnc(-c2cnc(NCCNc3ccc(C#N)cn3)nc2-c2ccc(Cl)cc2Cl)[nH]1,1.14 ± 0.048,1.09 ± 0.041,1.25 ± 0.027
CN(c1ncccc1CNc1nc(Nc2ccc3c(c2)CC(=O)N3)ncc1C(F)(F)F)S(C)(=O)=O,1.27 and 1.06,1.34 and 1.11,1.63 and 1.11

Structure (SMILES),mitochondrial superoxide (time after LPS: 1 h),mitochondrial superoxide (time after LPS: 2 h),mitochondrial superoxide (time after LPS: 4 h)
COc1cc2nccc(Oc3ccc(NC(=O)Nc4cc(C)on4)c(Cl)c3)c2cc1OC [Tivozanib (AV-951)],1.14 ± 0.031,1.17 ± 0.037,1.24 ± 0.024
COc1ccc(-c2ccc3c(N4CCOC[C@@H]4C)nc(N4CCOC[C@@H]4C)nc3n2)cc1CO,1.14 ± 0.024,1.19 ± 0.031,1.25 ± 0.025
CS(=O)(=O)N1CCc2c(-c3cnc(N)nc3)nc(N3CCOCC3)nc21,1.31 ± 0.047,1.48 ± 0.024,1.55 ± 0.025
COc1cc(N2CCC(N)CC2)ccc1Nc1ncc(Cl)c(-c2c[nH]c3ccccc23)n1,1.21 ± 0.018,1.27 ± 0.025,1.36 ± 0.057
Cc1cc(Nc2ncc(Cl)c(Nc3ccccc3S(=O)(=O)C(C)C)n2)c(OC(C)C)cc1C1CCNCC1,1.2 ± 0.013,1.32 ± 0.033,1.39 ± 0.024
N#CC[C@H](C1CCCC1)n1cc(-c2ncnc3[nH]ccc23)cn1,1.19 and 1.09,1.29 and 1.15,1.35 and 1.29
O=c1c(O)c(-c2ccc(O)c(O)c2)oc2cc(O)cc(O)c12 [Quercetin],1.31 ± 0.046,1.35 ± 0.071,1.43 ± 0.063
Nc1nccc(Oc2ccc(NC(=O)c3c[nH]cc(-c4ccc(F)cc4)c3=O)cc2F)c1Cl,1.21 ± 0.032,1.22 ± 0.043,1.37 ± 0.11
CCN(CC)CCNC(=O)c1c(C)[nH]c(/C=C2\C(=O)Nc3ccc(F)cc32)c1C [Sunitinib Malate],1.61 ± 0.057,1.73 ± 0.072,1.7 ± 0.099
C=CC(=O)Nc1cccc(Sc2nc(Nc3ccc(N4CCN(C)CC4)cc3)ncc2Cl)c1,1.24 ± 0.09,1.26 ± 0.035,1.26 ± 0.032
Cc1[nH]c(/C=C2\C(=O)Nc3ccc(S(=O)(=O)Cc4c(Cl)cccc4Cl)cc32)c(C)c1C(=O)N1CCC[C@@H]1CN1CCCC1,1.56 ± 0.039,1.61 ± 0.027,1.77 ± 0.028
CO[C@H]1C[C@@H]2CC[C@@H](C)[C@@](O)(O2)C(=O)C(=O)N2CCCC[C@H]2C(=O)O[C@H]([C@H](C)C[C@@H]2CC[C@@H](OCCO)[C@H](OC)C2)CC(=O)[C@H](C)/C=C(\C)[C@@H](O)[C@@H](OC)C(=O)[C@H](C)C[C@H](C)/C=C/C=C/C=C/1C [Everolimus (RAD001)],1.37 ± 0.055,1.42 ± 0.028,1.5 ± 0.06
COc1ccc2c(Oc3ccc(NC(=O)c4c(C)n(CC(C)(C)O)n(-c5ccccc5)c4=O)nc3)ccnc2c1,1.09 ± 0.031,1.2 ± 0.034,1.391 ± 0.0084
O=C(Nc1ccc(-c2ccnc(Nc3ccc(N4CCOCC4)cc3)n2)cc1)C1CCCN1 (stereo not drawn),1.21 ± 0.058,1.232 ± 0.011,1.3 ± 0.068
C[C@@]1(C(=O)Nc2ccc(F)nc2)CCCN1c1nc(Nc2cc(C3CC3)n[nH]2)c2cccn2n1,1.38 ± 0.051,1.43 ± 0.06,1.45 ± 0.066
